Active and inactive are the calls of the source. Rule for the calls: active = hit-call score of the fitted dose curve at least 0.9, where 1 is the maximum; inactive = score below 0.9.
Read-out: Interleukin-8 (IL8), CXCL8 (gene 3576)
Experiment: BSK_hDFCGF_IL8: BioMAP Diversity Plus: hDFCGF Assay for Interleukin-8 (IL8) Biomarker Activity (AID 2283058)
Conditions: primary human foreskin fibroblasts; actives raise or lower the signal
How it was run: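 IL-8 levels read by ELISA at 24 hours after dosing human skin fibroblast cultures. Parallel SRB staining assessed overt cytotoxicity, and gain or loss of signal was fitted against DMSO control.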
In the case of O=C1C(Cl)=C(Cl)C(=O)C(Cl)=C1Cl, the AC50 is reported as 28.8 µM (active).
With N#CCCCCC#N the outcome was “inactive”.
For CC(C)(c1cc(Cl)c(O)c(Cl)c1)c1cc(Cl)c(O)c(Cl)c1, the AC50 was 28.5 µM (active).
In the case of COCC(=O)N(c1c(C)cccc1C)N1CCOC1=O, the outcome is reported as “inactive”.
For CC(C)CCCCCCCOP(=O)(Oc1ccccc1)Oc1ccccc1, the AC50 was 25.7 µM (active).
In the case of C=CCN(CC=C)C(=O)C(Cl)Cl, the outcome is reported as “inactive”.
With c1ccc(Nc2ccc3ccccc3c2)cc1 the outcome was “inactive”.
For Cc1ccc(OP(=O)(Oc2ccc(C)cc2)Oc2ccc(C)cc2)cc1 (tested in a mixture with another compound), the outcome was “inactive”.
In the case of O=S(=O)(c1ccccc1)c1ccccc1, the outcome is reported as “inactive”.
With CC(=O)/C=C/c1ccccc1 the outcome was “inactive”.

Read-out: not listed separately
Experiment: BSK_hDFCGF_Proliferation: Cell Proliferation Assessment in the BioMAP Diversity Plus: hDFCGF Assay (AID 2283059);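 note: curves fitted for both rise and fall of signal versus DMSO baseline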
Conditions: primary human foreskin fibroblasts
How it was run: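 Primary human foreskin fibroblasts, sub-confluent; […]; 10% TCA fix, 0.1% SRB stain, A560 total protein. Gain/loss fitted bidirectionally vs DMSO control.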
With O=C1C(Cl)=C(Cl)C(=O)C(Cl)=C1Cl the AC50 was 1.63 µM (active).
For N#CCCCCC#N, the outcome was “inactive”.
For CC(C)(c1cc(Cl)c(O)c(Cl)c1)c1cc(Cl)c(O)c(Cl)c1, the AC50 was 7.69 µM (active).
For COCC(=O)N(c1c(C)cccc1C)N1CCOC1=O, the outcome was “inactive”.
For CC(C)CCCCCCCOP(=O)(Oc1ccccc1)Oc1ccccc1, the AC50 was 3.16 µM (active).
For C=CCN(CC=C)C(=O)C(Cl)Cl, the outcome was “inactive”.
For c1ccc(Nc2ccc3ccccc3c2)cc1, the AC50 was 34.9 µM (active).
With Cc1ccc(OP(=O)(Oc2ccc(C)cc2)Oc2ccc(C)cc2)cc1 (tested in a mixture with another compound) the AC50 was 20 µM (active).
In the case of O=S(=O)(c1ccccc1)c1ccccc1, the outcome is reported as “inactive”.
In the case of CC(=O)/C=C/c1ccccc1, the outcome is reported as “inactive”.

Read-out: Macrophage colony-stimulating factor (MCSF), CSF1 (gene 1435)
Experiment: BSK_hDFCGF_MCSF: BioMAP Diversity Plus: hDFCGF Assay for Macrophage colony-stimulating factor (MCSF) Biomarker Activity (AID 2283060)
Conditions: primary human foreskin fibroblasts; actives raise or lower the signal
How it was run: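 M-CSF levels read by ELISA at 24 h post-dosing in human skin fibroblasts. Parallel cultures stained with SRB assessed cytotoxicity at the same time point; response fitted in both directions against the DMSO baseline.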
For O=C1C(Cl)=C(Cl)C(=O)C(Cl)=C1Cl, the AC50 was 20 µM (active).
For N#CCCCCC#N, the outcome was “inactive”.
With CC(C)(c1cc(Cl)c(O)c(Cl)c1)c1cc(Cl)c(O)c(Cl)c1 the AC50 was 12.2 µM (active).
With COCC(=O)N(c1c(C)cccc1C)N1CCOC1=O the outcome was “inactive”.
With CC(C)CCCCCCCOP(=O)(Oc1ccccc1)Oc1ccccc1 the AC50 was 8.47 µM (active).
For C=CCN(CC=C)C(=O)C(Cl)Cl, the outcome was “inactive”.
In the case of c1ccc(Nc2ccc3ccccc3c2)cc1, the AC50 is reported as 34.4 µM (active).
With Cc1ccc(OP(=O)(Oc2ccc(C)cc2)Oc2ccc(C)cc2)cc1 (tested in a mixture with another compound) the AC50 was 20 µM (active).
For O=S(=O)(c1ccccc1)c1ccccc1, the outcome was “inactive”.
In the case of CC(=O)/C=C/c1ccccc1, the outcome is reported as “inactive”.

Source: PubChem BioAssay (EPA / NIEHS)
